Measurements as given in PubChem BioAssay (Tox21).
Records with an inconclusive call do not appear. Calls of active or inactive are those of the source. Unless noted, calls come from the whole dose curve; as a rule, active = well fitted curve in the direction sought with a large enough effect in the repeat runs; inconclusive = weak or mixed curves; inactive = no such curve, though single readings can be large; an effect the other way counts as inactive or inconclusive.

Assays:
[1] = qHTS assay to identify small molecule antagonists of the estrogen receptor alpha (ER-alpha) signaling pathway using the BG1 cell line in the presence of 0.1 nM 17-beta-estradiol - cell viability counter screen (AID 1259241); note: nearly all actives have a fitted effect of over 40% in size
Procedure, shortened: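 CellTiter-Fluor read (30 min, 37C) on ER-alpha/ERE-luc VM7Luc4E2 cells; 22 hr compound treatment; agonist 0.1 nM E2 final; same-well multiplex.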

[2] = qHTS assay to identify small molecule antagonists of the androgen receptor (AR) signaling pathway using the MDA cell line in the presence of 0.5 nM R1881 - cell viability counter screen (AID 1259242); note: nearly all actives have a fitted effect of over 45% in size
Procedure, shortened: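 Live-cell protease activity was measured by CellTiter-Fluor fluorescence after 30 min. Before that, MDA-kb2 MMTV-luciferase cells had 16 hr at 37C without CO2, exposed to test compounds and 0.5 nM R1881 final.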

[3] = target: Estrogen receptor (Homo sapiens) (UniProt P03372); test: qHTS assay to identify small molecule antagonists of the estrogen receptor alpha (ER-alpha) signaling pathway using the BG1 cell line in the presence of 0.1 nM 17-beta-estradiol (AID 1259244); note: nearly all actives have a fitted effect of over 50% in size
Procedure, shortened: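 Luciferase luminescence (ONE-Glo, 30 min at room temperature) was read after 22 hr at 37C exposure to compounds plus 17beta-estradiol at 0.1 nM final. Cells were VM7Luc4E2 with endogenous ER-alpha and an ERE-driven luciferase, pre-cultured 5 days in hormone-depleted medium.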

[4] = qHTS assay to identify small molecule phospholipidosis (PLD) inducers (AID 1259344; active = well fitted curve in the direction sought with a large enough effect; an effect the other way counts as inactive or inconclusive)
Procedure, shortened: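 Image-based: LipidTOX Red pit count/intensity per well and per cell; HepG2, 24 h compound at 37 C, PFA fixation, Hoechst counterstain.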

[5] = qHTS assay to identify small molecule HDAC inhibitors (AID 1259364); note: top concentration of the series differs between compounds; nearly all actives have a fitted effect of over 45% in size
Procedure, shortened: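 Luminescence read after 30 min room-temperature HDAC-Glo incubation measures cellular class I/II HDAC activity. Compounds were applied for 2 hr at 37 C to HCT-116 wild-type cells seeded the day before.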

[6] = qHTS assay to identify small molecule HDAC inhibitors - cell viability counter screen (AID 1259365); note: series mostly up to about 92 µM; nearly all actives have a fitted effect of over 50% in size
Procedure, shortened: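 To flag cytotoxic hits, 1,500 wild-type HCT-116 cells per well, plated the day before, receive test compounds for 2hr at 37 C before CellTiter-Glo reagent and a luminescence read.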

[7] = qHTS assay to identify small molecule agonists of the sonic hedgehog signaling (Shh) pathway - cell viability counter screen (AID 1259366); note: nearly all actives have a fitted effect of over 50% in size
Procedure, shortened: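 Fluorescence from CellTiter-Fluor reports live cells in this counter screen. NIH/3T3-derived Gli1-Luc reporter cells receive test compounds for 24hr at 37C; reagent goes in at 23hr.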

[8] = qHTS assay to identify small molecule antagonists of the sonic hedgehog signaling (Shh) pathway - cell viability counter screen (AID 1259367); note: nearly all actives have a fitted effect of over 55% in size
Procedure, shortened: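 Tox21 library chemicals were tested on a Gli1-Luc NIH/3T3 clone (2,000 cells/well) stimulated by conditioned medium; viability was quantified as fluorescence from CellTiter-Fluor reagent added at 23 hr.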

[9] = qHTS assay to identify small molecule agonists of the sonic hedgehog signaling (Shh) pathway (AID 1259368; calls by dose curve;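 note: NIH/3T3-derived 3T3Gli1-Luc cells carrying a stable Gli1-driven firefly luciferase reporter; series mostly up to about 92 µM; nearly all actives have a fitted effect of over 15% in size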)
Procedure, shortened: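 Luminescence was read after 30 min at room temperature with luciferase reagent. Before that, 3T3Gli1-Luc cells (NIH/3T3 clone, stable Gli1-Luc reporter; 2,000/well) were exposed to compounds for 24 hr at 37C, 5% CO2, compounds being added 4 hr post-plating.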

[10] = qHTS assay to identify small molecule antagonists of the sonic hedgehog signaling (Shh) pathway (AID 1259369; calls by dose curve; note: nearly all actives have a fitted effect of over 45% in size)
Procedure, shortened: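 Antagonist mode: compound added to 3T3 Gli1-Luc cells followed by conditioned-medium stimulation, 24 h at 37 C, 5% CO2. Inhibition taken as loss of Gli1-driven luciferase luminescence.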

[11] = qHTS assay to identify small molecule agonists of the estrogen receptor beta (ER-beta) signaling pathway - cell viability counter screen (AID 1259380); note: nearly all actives have a fitted effect of over 30% in size
Procedure, shortened: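 Cell viability counter screen: CellTiter-Glo luminescence (30 min, room temperature) measured in the same wells as the beta-lactamase readout, after 16 hr compound exposure at 37C of ER-beta-bla HEK293T cells in 2% charcoal-stripped FBS medium.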

[12] = qHTS assay to identify small molecule antagonists of the estrogen receptor beta (ER-beta) signaling pathway - cell viability counter screen (AID 1259382); note: series mostly up to about 92 µM; nearly all actives have a fitted effect of over 55% in size
Procedure, shortened: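 Cytotoxicity was measured in the same wells by CellTiter-Glo luminescence after 30 min at room temperature. Cells were ER-beta-bla HEK293T in charcoal-stripped serum, given compound together with 1 nM E2 and incubated 16 h at 37C.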

[13] = target: Estrogen receptor (Homo sapiens) (UniProt P03372); test: qHTS assay to identify small molecule agonists of the estrogen receptor alpha (ER-alpha) signaling pathway in the presence of an antagonist (AID 1259383; calls by dose curve; note: top concentration of the series differs between compounds; nearly all actives have a fitted effect of over 15% in size)
Procedure, shortened: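 Agonist-mode confirmation run in the presence of 10.0nM (final) ICI-182,780 antagonist. The reporter was ERE-driven luciferase in VM7Luc4E2 cells, grown in charcoal-stripped serum. Cells were exposed to 15-concentration compound series for 22hr, then ONE-Glo luminescence was read.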

[14] = qHTS assay to identify small molecule agonists or antagonists of the thyroid stimulating hormone receptor (TSHR) signaling pathway - wild type cell line counter screen (AID 1259384; calls by dose curve)
Procedure, shortened: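 Wild-type Hek293 cells, 800/well, 18 h at 37C, then compound with Ro20-1724 for 30 min RT. cAMP by HTRF (cAMP-d2/anti-cAMP cryptate), 1 h RT, fluorescence read. 15 concentrations, triplicates.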

[15] = target: Thyrotropin receptor (Homo sapiens) (UniProt P16473); test: qHTS assay to identify small molecule antagonists of the thyroid stimulating hormone receptor (TSHR) signaling pathway (AID 1259385; calls by dose curve; note: nearly all actives have a fitted effect of over 20% in size)
Procedure, shortened: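 TSHR-HEK293 cells (800/well) plated 18 h, then compounds with Ro20-1724 and TSH at 1.5 ng/mL final, 30 min at room temperature. cAMP quantified by HTRF (cAMP-d2/anti-cAMP-cryptate, 1 h); 15 concentrations in triplicate.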

[16] = target: Estrogen receptor beta (Homo sapiens) (UniProt Q92731); test: qHTS assay to identify small molecule antagonists of the estrogen receptor beta (ER-beta) signaling pathway (AID 1259378; active = well fitted inhibition curve with a large enough effect in the signal ratio in the repeat runs, not every such curve was filed as active; the % refers to the signal ratio)
Procedure, shortened: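 ER-beta-UAS-bla HEK293T cells in 2% charcoal-stripped FBS medium treated with compound plus 1nM final 17-beta-estradiol for 16 hr at 37C. Beta-lactamase reporter read by FRET substrate fluorescence after 2 hours at room temperature.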

[17] = qHTS assay to identify small molecule agonists of the androgen receptor (AR) signaling pathway in the presence of an antagonist - cell viability counter screen (AID 1259379);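 note: MDA-kb2 human breast cancer cells carrying an MMTV luciferase reporter; series mostly up to about 92 µM; nearly all actives have a fitted effect of over 25% in size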
Procedure, shortened: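 Cytotoxicity counter-screen run in the same wells as the nilutamide-challenged (3.0 µM final) AR agonist assay in MDA-kb2 cells. Compounds tested at 15 concentrations for 16 h, 37 °C without CO2; CellTiter-Fluor fluorescence read.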

[18] = target: Estrogen receptor beta (Homo sapiens) (UniProt Q92731); test: qHTS assay to identify small molecule agonists of the estrogen receptor beta (ER-beta) signaling pathway (AID 1259377; active = well fitted activation curve with a large enough effect in the signal ratio in the repeat runs, not every such curve was filed as active; the % refers to the signal ratio)
Procedure, shortened: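 Screening used GripTite ER-beta-UAS-bla cells held in 2% charcoal-stripped FBS medium. After overnight (16 hr) compound incubation at 37C, beta-lactamase activity was detected with a FRET substrate by fluorescence.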
% is set by controls: 0 for no effect and ±100 for the full control effect.

Estrogen receptor (Homo sapiens), sequence (P03372 whole entry, looked up): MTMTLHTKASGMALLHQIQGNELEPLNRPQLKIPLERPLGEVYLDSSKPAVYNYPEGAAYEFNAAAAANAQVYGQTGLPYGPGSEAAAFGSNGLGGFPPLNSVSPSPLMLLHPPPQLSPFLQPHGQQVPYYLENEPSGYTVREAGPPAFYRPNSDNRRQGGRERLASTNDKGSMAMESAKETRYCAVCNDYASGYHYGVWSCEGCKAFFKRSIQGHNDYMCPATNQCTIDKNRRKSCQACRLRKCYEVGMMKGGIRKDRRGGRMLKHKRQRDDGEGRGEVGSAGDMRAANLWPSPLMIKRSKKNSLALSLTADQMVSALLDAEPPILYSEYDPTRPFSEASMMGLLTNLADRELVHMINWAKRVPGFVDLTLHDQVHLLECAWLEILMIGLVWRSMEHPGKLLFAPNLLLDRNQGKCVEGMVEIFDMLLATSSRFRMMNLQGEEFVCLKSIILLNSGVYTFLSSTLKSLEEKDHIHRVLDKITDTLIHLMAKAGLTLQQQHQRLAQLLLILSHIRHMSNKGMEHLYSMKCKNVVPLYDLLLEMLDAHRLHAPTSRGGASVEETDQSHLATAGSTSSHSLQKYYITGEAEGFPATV
Thyrotropin receptor (Homo sapiens), sequence (P16473 whole entry, looked up): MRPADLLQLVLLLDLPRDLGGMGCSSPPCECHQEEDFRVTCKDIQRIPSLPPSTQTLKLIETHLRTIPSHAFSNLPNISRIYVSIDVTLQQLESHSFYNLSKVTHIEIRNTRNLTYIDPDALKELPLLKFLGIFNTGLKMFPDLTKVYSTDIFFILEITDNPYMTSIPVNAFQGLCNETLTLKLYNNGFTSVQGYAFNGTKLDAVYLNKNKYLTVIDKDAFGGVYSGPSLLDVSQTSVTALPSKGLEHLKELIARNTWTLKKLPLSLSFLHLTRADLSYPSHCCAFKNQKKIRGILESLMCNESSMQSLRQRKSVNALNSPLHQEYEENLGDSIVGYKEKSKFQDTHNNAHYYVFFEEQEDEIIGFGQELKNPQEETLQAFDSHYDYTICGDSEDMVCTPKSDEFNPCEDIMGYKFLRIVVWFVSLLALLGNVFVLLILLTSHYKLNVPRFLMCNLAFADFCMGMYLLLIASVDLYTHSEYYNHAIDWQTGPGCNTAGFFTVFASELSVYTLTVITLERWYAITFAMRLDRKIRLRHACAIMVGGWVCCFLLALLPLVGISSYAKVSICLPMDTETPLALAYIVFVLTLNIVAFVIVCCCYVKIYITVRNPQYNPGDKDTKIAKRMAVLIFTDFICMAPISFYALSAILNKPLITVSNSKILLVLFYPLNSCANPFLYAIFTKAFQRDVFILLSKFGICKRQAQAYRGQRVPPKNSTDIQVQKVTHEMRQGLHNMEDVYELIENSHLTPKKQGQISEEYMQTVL
Estrogen receptor beta (Homo sapiens), sequence (Q92731 whole entry, looked up): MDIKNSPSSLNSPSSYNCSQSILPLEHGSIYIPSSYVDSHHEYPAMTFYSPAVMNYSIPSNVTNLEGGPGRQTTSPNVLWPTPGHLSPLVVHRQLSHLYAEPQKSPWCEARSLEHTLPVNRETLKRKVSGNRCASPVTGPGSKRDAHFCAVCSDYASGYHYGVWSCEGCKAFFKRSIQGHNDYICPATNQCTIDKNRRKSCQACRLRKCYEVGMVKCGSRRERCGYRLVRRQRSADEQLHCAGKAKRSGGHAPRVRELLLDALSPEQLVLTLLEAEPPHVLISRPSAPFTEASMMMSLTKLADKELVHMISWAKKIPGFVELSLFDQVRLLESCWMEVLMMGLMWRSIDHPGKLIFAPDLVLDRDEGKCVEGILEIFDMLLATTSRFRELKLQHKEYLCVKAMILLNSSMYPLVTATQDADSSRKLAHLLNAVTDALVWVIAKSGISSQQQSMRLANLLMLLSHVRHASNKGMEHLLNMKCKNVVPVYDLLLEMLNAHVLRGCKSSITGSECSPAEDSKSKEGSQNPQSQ

CN1C(C)(C)CCCC1(C)C
inactive: Potency [1] | outcome [2] | Potency [3] | outcome [4] | Potency [5] | outcome [6] | Potency [7] | Potency [8] | outcome [9] | Potency [10] | Potency [11] | outcome [12] | outcome [13] | outcome [14] | outcome [15]

COP(=O)(OC)OC(c1ccc(Cl)cc1)P(=O)(OC)OC (stereo unspecified)
inactive: Potency [1] | outcome [2] | Potency [3] | outcome [4] | Potency [5] | outcome [6] | Potency [7] | Potency [8] | outcome [9] | Potency [11] | outcome [12] | outcome [13] | outcome [14] | outcome [15]

Cc1c(I)c(=O)n(-c2ccccc2)n1C
inactive: Potency [1] | outcome [2] | Potency [3] | outcome [4] | Potency [5] | outcome [6] | Potency [7] | Potency [8] | outcome [9] | Potency [10] | outcome [16] | Potency [11] | outcome [12] | outcome [13] | outcome [14] | outcome [15]

CCOC(=O)c1ccc(OC(=O)CCCCCN=C(N)N)cc1
inactive: Potency [1] | outcome [2] | Potency [3] | outcome [4] | outcome [6] | Potency [7] | Potency [8] | outcome [9] | Potency [10] | Potency [17] | outcome [12] | outcome [13] | outcome [14] | outcome [15]

CC(=O)NCCCCCC(=O)O
inactive: Potency [1] | outcome [2] | Potency [3] | outcome [4] | Potency [5] | outcome [6] | Potency [7] | outcome [9] | Potency [10] | Potency [18] | outcome [16] | Potency [17] | Potency [11] | outcome [12] | outcome [13] | outcome [14] | outcome [15]

CCCCCCCCC1CCC(=O)O1 (stereo unspecified)
inactive: Potency [1] | outcome [2] | Potency [3] | Potency [5] | outcome [6] | Potency [7] | Potency [8] | outcome [9] | Potency [10] | Potency [18] | outcome [16] | Potency [17] | Potency [11] | outcome [12] | outcome [13] | outcome [14] | outcome [15]

COCCOC(=O)C1=C(C)NC(C)=C(C(=O)OC(C)C)C1c1cccc([N+](=O)[O-])c1 (stereo unspecified)
inactive: Potency [1] | outcome [2] | Potency [3] | outcome [4] | Potency [5] | outcome [6] | Potency [7] | outcome [9] | Potency [10] | Potency [17] | Potency [11] | outcome [13] | outcome [14] | outcome [15]

COc1cc2c(cc1OC)[C@@H]1CC(=O)[C@@H](CC(C)C)CN1CC2
inactive: Potency [1] | outcome [2] | Potency [3] | outcome [4] | Potency [5] | outcome [6] | Potency [7] | Potency [8] | outcome [9] | Potency [18] | Potency [17] | Potency [11] | outcome [12] | outcome [13] | outcome [14] | outcome [15]

Cc1nc2n(c(=O)c1CCN1CCC(c3noc4cc(F)ccc34)CC1)CCC[C@H]2O
inactive: activity change, negative = cytotoxicity [1] 1.89% [at 19 µM] | viability change, negative = cytotoxic [2] 9.15% [at 19 µM] | activity change, negative = inhibition [3] 1.12% [at 19 µM] | outcome [4] | activity change, negative = inhibition [5] -1.31% [at 19 µM] | activity change, negative = cytotoxicity [6] -0.155% [at 19 µM] | viability change, negative = cytotoxic [7] -0.31% [at 19 µM] | viability change, negative = cytotoxic [8] -0.26% [at 19 µM] | activity change [9] -0.0213% [at 18.9 µM] | activity change, negative = inhibition [10] -4.73% [at 19 µM] | activation [18] 1.63% [at 19 µM] | activity, negative = inhibition [16] 0.444% [at 19 µM] | activity change, negative = cytotoxicity [11] -7.67% [at 19 µM] | activity change, negative = cytotoxicity [12] 1.75% [at 19 µM] | activation [13] 0% [at 19 µM] | cAMP activity change [14] -2.33% [at 18.9 µM] | activity change, negative = inhibition [15] -7.26% [at 19 µM]

Cc1cccc(C)c1OCC(C)N (stereo unspecified)
inactive: Potency [1] | outcome [2] | Potency [3] | outcome [4] | Potency [5] | outcome [6] | Potency [7] | Potency [8] | outcome [9] | Potency [10] | Potency [17] | Potency [11] | outcome [12] | outcome [13] | outcome [14] | outcome [15]

NS(=O)(=O)c1ccc(NC(=O)CCC(=O)O)cc1
inactive: Potency [1] | outcome [2] | Potency [3] | outcome [4] | Potency [5] | outcome [6] | Potency [7] | outcome [9] | Potency [10] | Potency [18] | outcome [16] | Potency [17] | Potency [11] | outcome [13] | outcome [14] | outcome [15]

C=C1CC/C=C(\C)CC[C@@H]2[C@@H]1CC2(C)C
inactive: Potency [1] | outcome [2] | Potency [3] | Potency [5] | outcome [6] | Potency [7] | Potency [8] | outcome [9] | Potency [10] | Potency [18] | outcome [16] | Potency [17] | Potency [11] | outcome [13] | outcome [14] | outcome [15]

CNS(=O)(=O)CCc1ccc2[nH]cc(C3CCN(C)CC3)c2c1
inactive: Potency [1] | outcome [2] | Potency [3] | outcome [4] | Potency [5] | outcome [6] | Potency [7] | outcome [9] | Potency [10] | Potency [18] | outcome [16] | Potency [17] | Potency [11] | outcome [12] | outcome [13] | outcome [14] | outcome [15]

CCCN1C[C@H](CSC)C[C@@H]2c3cccc4[nH]cc(c34)C[C@H]21
inactive: Potency [1] | outcome [2] | Potency [3] | outcome [4] | outcome [6] | Potency [7] | Potency [8] | outcome [9] | Potency [10] | Potency [18] | outcome [12] | outcome [13] | outcome [14] | outcome [15]

CCCCCCCCSCC
inactive: Potency [1] | outcome [2] | Potency [3] | Potency [5] | outcome [6] | Potency [7] | Potency [8] | outcome [9] | Potency [10] | Potency [18] | outcome [16] | Potency [17] | Potency [11] | outcome [12] | outcome [13] | outcome [14] | outcome [15]
